# PubChem BioAssay
# Inconclusive results are not listed. Active and inactive are the calls of the source. Unless noted, cut-off not given; nearly all actives show AC50 up to about 26 µM.
# Assays:
# [1] = growth inhibition of DIPG glioma cells, dose response, cell-based, SU-DIPG-XVII, MIPE5.0, CellTiter-Glo, qHTS (AID 1347060); details: SU-DIPG-XVII viability, CellTiter-Glo ATP luminescence;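 on AC50: cells exposed to compound for 48 hours before viability readout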
# [2] = viability loss in pontine glioma line – cell-based, SU-DIPG-XXV, MIPE5.0, CellTiter-Glo, qHTS, dose response (AID 1347065); details: CellTiter-Glo ATP luminescence;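 further: cells exposed to compound for 48 hours before ATP readout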
# [3] = SU-DIPG-VI glioma cell viability, MIPE4.0 library, CellTiter-Glo luminescence, qHTS (AID 1347066; cut-off not given, nearly all actives have AC50 up to about 30 µM;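 further: cells exposed to compound for 48 hours before readout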); details: CellTiter-Glo ATP luminescence
# [4] = JHH-DIPG-1 glioma cell viability, MIPE5.0 library, CellTiter-Glo luminescence, qHTS (AID 1347067); details: JHH-DIPG-1 glioma viability, CellTiter-Glo ATP luminescence;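 further: cells exposed to compound for 48 hours before readout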
# [5] = sensitizers of A549 cells to miR-34 induction, primary screen, imaging, A549 dox-inducible miR-34, nuclei and caspase counts (AID 1347080;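 active means compounds whose cell count with miR-34 switched on is under 0.7 times the count with it off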); details: A549 miR-34 inducible, Hoechst nuclei count, 48 h
# [6] = survival rescue of mitochondrial mutant cells in low glucose, primary screen, MELAS cybrids, Rieske KO mouse fibroblasts, CellTiter-Glo (AID 1508586;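 active means mean z-score across replicates of 1.96 or higher in either the MELAS or the Rieske mutant cell line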;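 further: z relative to plate mean and SD of compound and empty wells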)
# [7] = modifiers of HSF1 nuclear foci, imaging, Selleck Cancer Library (AID 1347162; in the data active means plate-normalised HSF1 focus index below about 0.46); details: human cells, at 10 µM; SSMD: measured here: HSF1 foci SSMD mean; cell count: measured here: cell number; plate-normalised HSF1 focus index: stronger effect = lower value
# [8] = ovarian cancer cell viability with rucaparib, profiling panel, oncology-focused library, rucaparib conditional (AID 1508598;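 active means normalized viability below 100% at a tested concentration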); details: patient-derived ovarian cancer cells, CellTiter-Glo viability, 144 h, stronger effect = lower value
# [9] = SU-DIPG-XXV glioma cell viability, MIPE5.0 library, qHTS (AID 1347068; cut-off not given, nearly all actives have IC50 up to about 30 µM;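 on IC50: cells exposed to compound for 48 hours before viability readout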)
compound,measurement,setting,value
CCS(=O)(=O)N1CC(CC#N)(n2cc(-c3ncnc4[nH]ccc34)cn2)C1,AC50,[1],18.6 µM (active)
same,AC50,[2],18.6 µM (active)
same,outcome,[3],inactive
same,outcome,[4],inactive
same,fold change,"[5]; stronger effect = lower value, cell number ratio, induced over uninduced",0.973 (inactive)
same,fold change,[5]; measured here: relative caspase fold change +Dox/-Dox,0.869
same,cell count,"[5]; measured here: total cells with miR-34 induction, stronger effect = lower value",8770
same,cell count,[5]; measured here: total cells without miR-34 induction,9020
same,z-score,"[6]; MELAS cybrid survival, CellTiter-Glo 48 h, stronger effect = higher value",-0.48 (inactive)
same,z-score,"[6]; Rieske KO mouse fibroblast survival, CellTiter-Glo 72 h",0.0326
O=C1NC(=O)[C@@H](c2c[nH]c3ccccc23)[C@H]1c1cn2c3c(cccc13)CCC2,AC50,[1],0.525 µM (active)
same,AC50,[2],0.742 µM (active)
same,AC50,[4],1.66 µM (active)
CCc1c(C(=O)NNC(=O)[C@@H](O)c2cc(F)cc(F)c2)ccc(O)c1C,outcome,[1],inactive
same,outcome,[2],inactive
same,outcome,[4],inactive
C[C@@H](Oc1cc(-n2cnc3ccc(CN4CCN(C)CC4)cc32)sc1C(N)=O)c1ccccc1C(F)(F)F,AC50,[1],0.0525 µM (active)
same,AC50,[2],0.0372 µM (active)
same,AC50,[3],18.7 µM (active)
same,SSMD,[7],1.17
same,cell count,[7],6420
same,plate-normalised HSF1 focus index,[7],1.06 (inactive)
same,viability,"[8]; at 0.000305 µM, OCI-C5x cells, with rucaparib 10 µM, 100% = cells with rucaparib alone",99.2% (active)
same,viability,"[8]; at 0.000305 µM, OCI-C5x cells, without rucaparib",88.3% (active)
same,viability,"[8]; at 0.000305 µM, OCI-P5x cells, with rucaparib 20 µM, 100% = cells with rucaparib alone",87% (active)
same,viability,"[8]; at 0.000305 µM, OCI-P5x cells, without rucaparib",33.3% (active)
same,viability,"[8]; at 0.00122 µM, OCI-C5x cells, with rucaparib 10 µM, 100% = cells with rucaparib alone",92.1% (active)
same,viability,"[8]; at 0.00122 µM, OCI-C5x cells, without rucaparib",72.7% (active)
same,viability,"[8]; at 0.00122 µM, OCI-P5x cells, with rucaparib 20 µM, 100% = cells with rucaparib alone",73.8% (active)
same,viability,"[8]; at 0.00122 µM, OCI-P5x cells, without rucaparib",22% (active)
same,viability,"[8]; at 0.00488 µM, OCI-C5x cells, with rucaparib 10 µM, 100% = cells with rucaparib alone",76.5% (active)
same,viability,"[8]; at 0.00488 µM, OCI-C5x cells, without rucaparib",44% (active)
same,viability,"[8]; at 0.00488 µM, OCI-P5x cells, with rucaparib 20 µM, 100% = cells with rucaparib alone",73.2% (active)
same,viability,"[8]; at 0.00488 µM, OCI-P5x cells, without rucaparib",18% (active)
same,viability,"[8]; at 0.0195 µM, OCI-C5x cells, with rucaparib 10 µM, 100% = cells with rucaparib alone",46.7% (active)
same,viability,"[8]; at 0.0195 µM, OCI-C5x cells, without rucaparib",33.6% (active)
same,viability,"[8]; at 0.0195 µM, OCI-P5x cells, with rucaparib 20 µM, 100% = cells with rucaparib alone",62.1% (active)
same,viability,"[8]; at 0.0195 µM, OCI-P5x cells, without rucaparib",13.6% (active)
same,viability,"[8]; at 0.0781 µM, OCI-C5x cells, with rucaparib 10 µM, 100% = cells with rucaparib alone",41.7% (active)
same,viability,"[8]; at 0.0781 µM, OCI-C5x cells, without rucaparib",30.9% (active)
same,viability,"[8]; at 0.0781 µM, OCI-P5x cells, with rucaparib 20 µM, 100% = cells with rucaparib alone",62.6% (active)
same,viability,"[8]; at 0.0781 µM, OCI-P5x cells, without rucaparib",15.3% (active)
same,viability,"[8]; at 0.313 µM, OCI-C5x cells, with rucaparib 10 µM, 100% = cells with rucaparib alone",34.4% (active)
same,viability,"[8]; at 0.313 µM, OCI-C5x cells, without rucaparib",22.2% (active)
same,viability,"[8]; at 0.313 µM, OCI-P5x cells, with rucaparib 20 µM, 100% = cells with rucaparib alone",70.6% (active)
same,viability,"[8]; at 0.313 µM, OCI-P5x cells, without rucaparib",13.4% (active)
same,viability,"[8]; at 1.25 µM, OCI-C5x cells, with rucaparib 10 µM, 100% = cells with rucaparib alone",38.1% (active)
same,viability,"[8]; at 1.25 µM, OCI-C5x cells, without rucaparib",28.8% (active)
same,viability,"[8]; at 1.25 µM, OCI-P5x cells, with rucaparib 20 µM, 100% = cells with rucaparib alone",62.3% (active)
same,viability,"[8]; at 1.25 µM, OCI-P5x cells, without rucaparib",15.1% (active)
same,viability,"[8]; at 5 µM, OCI-C5x cells, with rucaparib 10 µM, 100% = cells with rucaparib alone",51.4% (active)
same,viability,"[8]; at 5 µM, OCI-C5x cells, without rucaparib",3.97% (active)
same,viability,"[8]; at 5 µM, OCI-P5x cells, with rucaparib 20 µM, 100% = cells with rucaparib alone",0.676% (active)
same,viability,"[8]; at 5 µM, OCI-P5x cells, without rucaparib",11.4% (active)
Cc1cc(Nc2cc(N)ncn2)c(=O)n2c1C(=O)NC21CCCCC1,outcome,[1],inactive
same,outcome,[2],inactive
same,outcome,[4],inactive
same,outcome,[9],inactive
Cn1c(-c2ccccc2C(F)(F)F)nnc1C12CCC(c3noc(C4CC(F)(F)C4)n3)(CC1)CC2,outcome,[1],inactive
same,outcome,[2],inactive
same,outcome,[4],inactive
same,outcome,[9],inactive
CC(C)(C)Sc1c(CC(C)(C)C(=O)O)n(Cc2ccc(Cl)cc2)c2ccc(OCc3ccc4ccccc4n3)cc12,AC50,[1],20.9 µM (active)
same,AC50,[2],20.9 µM (active)
same,AC50,[4],18.6 µM (active)
same,outcome,[9],inactive
COc1ccc2c(c1)CC[C@@H](CN(C)CC(=O)O)[C@H]2c1ccccc1,outcome,[1],inactive
same,outcome,[2],inactive
same,outcome,[3],inactive
same,outcome,[4],inactive
same,outcome,[9],inactive
Nc1cc(COc2c(Cl)cc(C[C@H](N)C(=O)O)cc2Cl)c2oc(-c3ccccc3)nc2c1,outcome,[1],inactive
same,outcome,[2],inactive
same,outcome,[4],inactive
same,outcome,[9],inactive
C[C@H]1CNC(=O)c2cnn3ccc(nc23)N[C@H](C)c2cc(F)ccc2O1,AC50,[1],1.05 µM (active)
same,AC50,[2],0.934 µM (active)
same,AC50,[4],1.48 µM (active)
same,IC50,[9],2.95 µM (active)
C[C@]1(C(=O)N(CCCC(=O)O)Cc2cccc(Cl)c2)CCN1C(=O)c1csc2ccccc12,outcome,[1],inactive
same,outcome,[2],inactive
same,outcome,[4],inactive
same,outcome,[9],inactive
COc1cc(N2CCN(C)CC2)ccc1Nc1ncc2c(n1)N(C)c1ccccc1C(=O)N2C,AC50,[1],18.6 µM (active)
same,AC50,[2],18.6 µM (active)
same,AC50,[4],14.8 µM (active)
C[C@@H](OC[C@@]1(c2ccccc2)CC[C@]2(CCC(=O)N2)CN1)c1cc(C(F)(F)F)cc(C(F)(F)F)c1,AC50,[1],20.9 µM (active)
same,AC50,[2],18.6 µM (active)
same,AC50,[4],14.8 µM (active)
same,IC50,[9],20.9 µM (active)
CC(C)C[C@@H]1NC(=O)[C@@H](C(C)C)NC(=O)[C@@H]2CCCN2C(=O)[C@@H](CC(=O)O)NC(=O)[C@@H](Cc2c[nH]c3ccccc23)NC1=O,outcome,[1],inactive
same,outcome,[2],inactive
same,outcome,[4],inactive
same,outcome,[9],inactive
NC(=O)[C@H]1CCS[C@@H]2C[C@]3(CCCN3C(=O)Cc3ccc(NC(=O)COc4ccc(Cl)cc4Cl)cc3)C(=O)N12,AC50,[1],4.17 µM (active)
same,AC50,[2],10.5 µM (active)
same,AC50,[4],16.6 µM (active)
Cc1c(-c2ccnn2C)cc(C(=O)NCc2ccc(S(C)(=O)=O)cn2)c(=O)n1-c1cccc(C(F)(F)F)c1,outcome,[1],inactive
same,outcome,[2],inactive
same,outcome,[4],inactive
O=C(Nc1nnc(-c2ccco2)o1)c1cc(-c2ccccc2)nc2ccccc12,AC50,[1],26.3 µM (active)
same,AC50,[2],20.9 µM (active)
same,AC50,[3],14.8 µM (active)
same,outcome,[9],inactive
CC[C@H](NC(=O)[C@H](CS(=O)(=O)CC1CC1)N[C@@H](c1ccc(F)cc1)C(F)(F)F)C(=O)C(=O)NC1CC1,outcome,[1],inactive
same,outcome,[2],inactive
same,outcome,[4],inactive
C[C@@H]1COCCN1c1cc(-c2ccnn2C)c2ccnc(-c3ccn[nH]3)c2n1,AC50,[1],1.48 µM (active)
same,AC50,[2],1.86 µM (active)
same,AC50,[4],5.25 µM (active)
Cn1cc(C2=C(c3cn(C)c4cc([N+](=O)[O-])ccc34)C(=O)NC2=O)c2ccccc21,AC50,[1],0.332 µM (active)
same,AC50,[2],0.263 µM (active)
same,AC50,[4],0.468 µM (active)
same,IC50,[9],4.68 µM (active)
COc1c(C)cc(NC(=O)c2nn(Cc3ccc(F)cc3)c3c2CN(C(=O)c2ccc[nH]2)C[C@]3(C)C(N)=O)cc1C,outcome,[1],inactive
same,outcome,[2],inactive
same,outcome,[4],inactive
Fc1ccc2[nH]ccc2c1-c1nc(N2CCOCC2)c2sc(CN3CCN(CC4CC4)CC3)cc2n1,AC50,[1],20.9 µM (active)
same,AC50,[2],23.5 µM (active)
same,AC50,[4],23.5 µM (active)
Cc1ccc(-c2nn(C(C)(C)CNC(=O)c3ccncc3)c3ncnc(N)c23)cc1,AC50,[1],10.5 µM (active)
same,AC50,[2],13.2 µM (active)
same,AC50,[4],13.2 µM (active)
same,IC50,[9],14.8 µM (active)
